The results in this text go back to PubChem BioAssay (Tox21).

Records with an inconclusive call do not appear. A call without a number means that no potency is given here. Calls of active or inactive are those of the source. Calls follow the shape of the full dose curve.
Potency is read from the fitted curve at half-maximal effect.

The experiment in a line: p53 small molecule agonists, cell-based qHTS assay with rat liver microsomes: qHTS cell viability counter screen (AID 1963580). Also: nearly all actives have a fitted effect of over 45% in size. To be noted: p53RE-bla HCT-116 + rat microsomes, ATP viability, 16 h; series mostly up to 66 µM. From the text:
National Center for Advancing Translational Sciences [NCATS]
Division of Preclinical Innovation [DPI]
U.S. Environmental Protection Agency [EPA]
National Institutes of Environmental Health Sciences [NIEHS]
National Toxicology Program [NTP]
U.S. Food and Drug Administration [FDA]
p53, a tumor suppressor protein, is activated following cellular insult, including DNA damage and other cellular stresses. The activation of p53 regulates cell fate by inducing DNA repair, cell cycle arrest, apoptosis, or cellular senescence. The activation of p53, therefore, is a good indicator of DNA damage and other cellular stresses. The CellSensor p53RE-bla HCT-116 cell line contains a stably integrated beta-lactamase reporter gene under control of the p53 response elements. The activation of the reporter gene under culture conditions can be detected by fluorescence intensity. This cell line was used to screen the Tox21 10K compound library in the condition of presence of rat liver microsomes and to identify agonists that activate the p53 signaling pathway after in vitro metabolic activation (Ooka et al., Archive of Toxicology 96:1975-1987, 2022). The cytotoxicity of the Tox21 compound library against the p53 RE-bla HCT-116 cell line was tested in parallel by measuring the intra cellular ATP content in the same wells.
Tox21 Assay Protocol Summary:
The p53RE-bla cells were dispensed at 4,000cells/3ul/well in 1536-well black-clear bottom plates. After the assay plates were incubated at 37 C, 5% CO2 incubator for 5 hours, 23 nL of compounds dissolved in DMSO, positive controls or DMSO only was transferred to the assay plate. Following compound addition, 3 uL of rat liver microsomes (Molecular Toxicology, Boone, NC) at final concentration of 0.5 mg/mL and 1uL of B-Nicotinamide adenine dinucleotide 2'-phosphate (NADPH) at final concentration of 0.5 mg/mL were transferred to the assay plate. The plates were incubated at 37 C for 16 hours. 1 uL of LiveBLAzer detection mixture was added to each well and the plates were incubated at room temperature in the dark for 2 h. Fluorescence intensity at 460 and 530 nm emission and 405 nm excitation were measured by an Envision plate reader. For cell viability readout that measures cytotoxicity, 4 ul/well of CellTiter-Glo reagent was added into the assay plates using a Flying Reagent Dispenser. After 30 min incubation at room temperature, the luminescence intensity in the plates was measured using a ViewLux plate reader.
For orientation: qHTS replaces the single test concentration by a dilution series.
With `NC(=O)c1cn(Cc2c(F)cccc2F)nn1`, the Potency result was “inactive”.

As to `CCCCC(CC)COC(=O)c1ccccc1O` (stereo not given), the Potency entry was “inactive”.

Take `CN=C(NC#N)Nc1ccc(C2=NNC(=O)CC2C)cc1` (stereo not given): the Potency result is “inactive”.

Regarding `CCOC(=O)[C@H](CCc1ccccc1)N[C@@H](C)C(=O)N1[C@H](C(=O)O)C[C@@H]2CCC[C@@H]21`, the Potency result was “inactive”.

As to `CCCCCCCC[N+](CCCCCCCC)(CCCCCCCC)CCCCCCCC`, the Potency was 16.2 µM (active).

For `CCOC(=O)c1cnc2c(cnn2CC)c1NN=C(C)C`, the Potency entry was “inactive”.

Take `CO/N=C(\C(=O)O)c1csc(NC(=O)CCl)n1`: the Potency entry was “inactive”.

Take `N#C[C@@H]1CC(F)(F)CN1C(=O)CNC1CC2CCC(C1)N2c1ncccn1` (stereo not given in full): the Potency entry was “inactive”.

With `Cc1c(C(C)C)c(=O)n(-c2ccccc2)n1C`, the Potency entry is “inactive”.

For `Cc1cn([C@@H]2O[C@H](CO)[C@@H](O)[C@@H]2F)c(=O)[nH]c1=O`, the Potency entry was “inactive”.

Take `CC(C)C[C@@H](N)C(=O)O`: the activity change, negative = cytotoxicity was -0.234% [at 13.5 µM] (inactive).

In the case of `COc1ccc(OC)c(NC(=O)CC(C)=O)c1`, the Potency entry was “inactive”.

Regarding `C#CCOC(=O)[C@@H](C)Oc1ccc(Oc2ncc(Cl)cc2F)cc1`, the Potency entry is “inactive”.

Consider `CCNC(=O)C1CC(C)CCC1C(C)C` (stereo not given), for which the Potency result is “inactive”.

Regarding `CC(C)=CCC/C(C)=C\C#N`, the Potency entry is “inactive”.

In the case of `CCCCCCCCCCCc1ccccc1`, the Potency result is “inactive”.

Turning to `CC(=O)O[C@H]1C[C@@H]2CC[C@@H]3[C@H](CC[C@@]4(C)[C@H]3C[C@H]([N+]3(C)CCCCC3)[C@@H]4OC(C)=O)[C@@]2(C)C[C@@H]1N1CCCCC1`, the Potency result was “inactive”.

For the compound `CC(C)(C)NCC(O)COc1ccc(NC(=O)NC2CCCCC2)cc1` (stereo not given), the Potency entry was “inactive”.

On to `CC/C=C\CCOC(=O)c1ccccc1`, for which the Potency result is “inactive”.

For the compound `O=c1c(-c2ccccc2)c1-c1ccccc1`, the Potency result is “inactive”.

Turning to `C=C[Si](C)(C)O[Si](C)(C)C=C`, the Potency entry is “inactive”.

Consider `Nc1c(N=Nc2ccc(-c3ccc(N=Nc4cc(S(=O)(=O)O)c5ccccc5c4N)cc3)cc2)cc(S(=O)(=O)O)c2ccccc12`, for which the Potency result is “inactive”.

`COc1cc2c3cc1Oc1cc(ccc1O)C[C@@H]1c4c(cc(OC)c(O)c4Oc4ccc(cc4)C[C@@H]3N(C)CC2)CC[N+]1(C)C`: the Potency entry is “inactive”.

For `C=C1C(CCl)(CCl)C2(Cl)C(Cl)C(Cl)C1(Cl)C2(Cl)Cl` (stereo not given), the Potency entry is “inactive”.

Take `COc1ccc(-n2nc(CCC(=O)N(C)O)cc2-c2ccc(Cl)cc2)cc1`: the Potency entry is “inactive”.

In the case of `COCC(=O)Nc1c(I)c(C(=O)NCC(O)CO)c(I)c(C(=O)N(C)CC(O)CO)c1I` (stereo not given), the Potency entry was “inactive”.

For the compound `NC1CCN(c2cccc(Cl)n2)CC1`, the Potency entry was “inactive”.

For `CCCCCCCCSCc1cc(C)c(O)c(CSCCCCCCCC)c1`, the Potency result was “inactive”.

As to `CCCCCc1ccco1`, the Potency result was “inactive”.

Turning to `CCCCCCCCOc1ccccc1C(=O)Nc1ccc(C(=O)OCC[N+](C)(CC)CC)cc1`, the Potency entry is “inactive”.

Regarding `C[Si](NC1CCCCC1)(NC1CCCCC1)NC1CCCCC1`, the Potency result was “inactive”.

In the case of `CC[N+](CC)(CC)Cc1ccccc1`, the Potency entry is “inactive”.

For `N#Cc1ccc(CC(=O)c2cccc(C(F)(F)F)c2)cc1`, the Potency entry is “inactive”.

Turning to `NC(=O)NC(=O)Cc1ccccc1`, the Potency result is “inactive”.

On to `COc1cc(-c2ccc(N=C=O)c(OC)c2)ccc1N=C=O`, for which the Potency result is “inactive”.

With `O=S1OCCO1`, the Potency entry was “inactive”.

Take `C=CC(C)(O)CCCC(C)CCCC(C)CCCC(C)C` (stereo not given): the Potency entry was “inactive”.

With `CCCCCCC(O)CO` (stereo not given), the Potency entry was “inactive”.

`COCCCN1CCC(NC(=O)c2cc(Cl)c(N)c3c2OCC3)CC1`: the Potency entry is “inactive”.

Take `CCCCCCCCCCCCCC(=O)OCC(O)CO` (stereo not given): the Potency entry is “inactive”.
